Luciferase inh: qHTS Assay for Inhibitors of Firefly Luciferase; AID 411, 2009; 72,000 tested, 2.2% active; purified firefly luciferase, luminescence, 8 min; Potency, µM (top dose mostly 57.1 µM), for the others: at the top dose activity change, negative = inhibition, usual class: inhibitors; Luciferin 4-monooxygenase (Photinus pyralis), P08659; also: nearly all actives have a fitted effect of over 40% in size
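Luminescence read-out after 8 min at room temperature; enzyme reaction used luciferin plus 10 uM ATP (linear range) in imidazole buffer pH 7.2 with KCl, MgCl2, Tween 20 and BSA. Each sample was run as a titration.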
Bst PK mod: Pyruvate Kinase; purified pyruvate kinase, luminescence ATP production; ribose 5-phosphate activator present at AC10; Potency, µM; 51,000 tested, 1.2% active; AID 361, 2006; in the data active = potency below about 11 µM; inconclusive = mostly about 12 µM to 25 µM;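 the screen sought inhibitors and activators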;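 also: scaled between full activation by ribose 5 phosphate and full inhibition by luteolin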
HSD17B inh: qHTS Assay for Inhibitors of HSD17B4, hydroxysteroid (17-beta) dehydrogenase 4 | 75,000 tested, 7.6% active | 3-hydroxyacyl-CoA dehydrogenase type-2 (Homo sapiens), Q99714 | recombinant HSD17B10, NADH fluorescence kinetic | AID 893, 2007 | Potency, µM (doses to about 57.1 µM), for inactives: at the highest dose activity change, negative = inhibition, most hits filed as inhibitors;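 also: the protocol describes HADH2 (HSD17B10) and not the HSD17B4 of the title; nearly all actives have a fitted effect of over 70% in size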
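Activity followed as NADH fluorescence increase (ex 360, em 450 nm) every 30 seconds for 4 min, using final 90 uM beta-hydroxybutyryl CoA and 1 mM NAD+. Recombinant His-tagged enzyme, 20 nM, pH 9.0 Tris buffer, 15 min compound preincubation.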
HADH2 inh: qHTS Assay for Inhibitors of HADH2 (Hydroxyacyl-Coenzyme A Dehydrogenase, Type II); Potency, µM (titrated, usually from 57.1 µM), for inactives: at the highest dose activity change, negative = inhibition, hits mostly inhibitors; 73,000 tested, 3.4% active; recombinant HADH2, NADH fluorescence, beta-hydroxybutyryl-CoA; 3-hydroxyacyl-CoA dehydrogenase type-2 (Homo sapiens), Q99714; also: nearly all actives have a fitted effect of over 60% in size
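Activity measured as NADH fluorescence gain (360/450 nm), taken as the change between first and last reads of a 4-min kinetic run. Conditions: pH 9.0 Tris buffer, 20 nM E. coli-expressed His-tagged enzyme, 1 mM NAD+, 90 uM beta-hydroxybutyryl-CoA; 15-min compound preincubation.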
ERK AVP inh: qHTS Assay for Inhibitors of the ERK Signaling Pathway using a Homogeneous Screening Assay; HEK293-V1b, vasopressin-stimulated pERK AlphaScreen; Potency, µM (doses to about 57.5 µM), inactives show at the top dose activity, negative = inhibition, most hits filed as inhibitors; 72,000 tested, 0.99% active; AID 995, 2007; also: nearly all actives have a fitted effect of over 55% in size
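HEK293 cells stably expressing V1b receptor, seeded overnight in 1% FBS, were treated with compounds for 30 min at 37C, then stimulated 5 min with 25 nM vasopressin; phospho-ERK read by AlphaScreen SureFire after lysis.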
ALOX15 inhib: qHTS Assay for Inhibitors of 15-hLO (15-human lipoxygenase) | purified 15hLO-1, xylenol orange hydroperoxide absorbance | AID 887, 2007 | Polyunsaturated fatty acid lipoxygenase ALOX15 (Homo sapiens), P16050 | Potency, µM (titrated, usually from 57.1 µM), for the others: top-dose activity change, negative = inhibition, usual class: inhibitors | 74,000 tested, 1.4% active; also: nearly all actives have a fitted effect of over 55% in size
Target sequence (P16050 whole entry, looked up): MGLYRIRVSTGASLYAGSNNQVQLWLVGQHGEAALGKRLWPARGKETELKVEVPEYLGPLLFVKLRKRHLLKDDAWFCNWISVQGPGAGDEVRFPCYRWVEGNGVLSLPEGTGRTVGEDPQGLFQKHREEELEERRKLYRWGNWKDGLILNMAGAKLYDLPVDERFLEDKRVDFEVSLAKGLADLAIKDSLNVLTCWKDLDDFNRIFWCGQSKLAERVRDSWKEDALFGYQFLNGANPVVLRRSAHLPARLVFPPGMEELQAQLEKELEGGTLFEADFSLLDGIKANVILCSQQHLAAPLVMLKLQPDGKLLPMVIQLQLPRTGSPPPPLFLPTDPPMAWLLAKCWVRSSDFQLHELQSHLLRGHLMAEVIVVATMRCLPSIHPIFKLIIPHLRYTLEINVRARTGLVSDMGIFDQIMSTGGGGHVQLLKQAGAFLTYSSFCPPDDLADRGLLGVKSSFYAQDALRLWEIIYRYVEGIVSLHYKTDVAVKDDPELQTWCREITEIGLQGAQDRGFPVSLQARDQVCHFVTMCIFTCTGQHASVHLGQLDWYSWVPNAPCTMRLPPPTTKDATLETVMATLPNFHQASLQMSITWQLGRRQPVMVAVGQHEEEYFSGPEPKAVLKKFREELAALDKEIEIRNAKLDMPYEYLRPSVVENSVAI
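Inhibition is scored from a chromogenic endpoint. After 15 min enzyme-compound contact, arachidonic acid (50 uM final) reacts 6 min with 40 nM 15hLO-1 at room temperature, then Fe-XO reagent is added for 30 min and absorbance ratio recorded.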
The depositor's hits bear a star; i = inactive; ? = inconclusive; / = not tested or not shown; ! = a repeat was not active; [ ] = remark or other dose. The list is not random: actives were taken first. Their share in the collection is about 11%. Unless noted, calls follow the shape of the dose curve; as a rule, active = well fitted curve in the direction sought with a large enough effect; inconclusive = small, poorly fitted or top-dose-only effect, or another doubt; inactive = no such curve, though single readings can be large; an effect the other way counts as inactive or inconclusive. Unless noted, % is scaled to controls: 0 for no effect and ±100 for the full control effect; potency is read from the fitted curve at half-maximal effect.

SMILES	Luciferase inh	Bst PK mod	HSD17B inh	HADH2 inh	ERK AVP inh	ALOX15 inhib
COc1ccc(-c2nc3cnc(Nc4ccccc4)nc3n(C[C@H]3CCCO3)c2=O)cc1	2%[11.4 µM]	/	?	13%	-16%	-5%
CCOC(=O)CCCCCCCCCCCCC1C=CCC1 (configuration not stated)	/	/	2%	/	7%	13µM*
COc1ccccc1N1CCN(c2nc(N)c(C#N)c(CC#N)c2C#N)CC1	3%	>57	-5%	-16%	?	1%
CCOC(=O)c1c(N)ssc1=S	3%	/	?	1.3µM*	-27%	-29%
CCc1cc2c3c(c(=O)oc2cc1O)CCCC3	1%	>57	25µM*	117%	-9%	-13%
Cc1nc(N2CCOCC2)c(C#N)c2c1COC(C)(C)C2	1%[25.5 µM]	>26	/	/	/	/
OCCCCNc1cccc2ccccc12	-4%	>57	25µM*	32µM*	11%	-13%
Fc1ccc(CNc2nc(-c3ccco3)cc(C(F)(F)F)n2)cc1	-3%	>57	25µM*	?	11%	25µM*
O=c1c(CCc2ccccc2)nc2cnc(N3CCOCC3)nc2n1CCc1ccccc1	1%[11.4 µM]	/	3.2µM*	5%	-5%	-7%
Cc1cc(=O)[nH]c(SCc2nc3ncccn3c2Br)n1	5%	>57	32µM*	?	-4%	-2%
CCc1c(C)nc(N2CCOCC2)[nH]c1=O	0%	>57	2%	?	-2%	-5%
CNc1ncnc2ccc(-c3ccc4c(c3)OCO4)cc12	1%[2.29 µM]	/	-6%	14%	4%	7%
CCCCNS(=O)(=O)c1ccc(OC)c2ncccc12	1%	>57	32µM*	?	0%	11%
C#CCCCO/N=C1/C[C@@H](O)[C@@H](O)[C@@H]2[C@@H]3C(=O)N([C@@H](C)c4ccccc4)C(=O)[C@H]3CC[C@@H]12	1%[11.4 µM]	/	4%[11.4 µM]	11%[11.4 µM]	22%[11.5 µM]	-1%[11.4 µM]
CC(C)=CCC/C(C)=C/C=O	/	/	3%	-2%	-24%	-15%
COc1ccc(CNc2ccnc(-c3ccc4c(c3)OCO4)n2)c(OC)c1	4%[2.29 µM]	/	2%	-9%	-21%	?
CC(C)[C@H](N=Cc1ccccc1O)C(=O)O	1%[11.4 µM]	/	-1%[11.4 µM]	-9%[11.4 µM]	4%[11.5 µM]	9%[11.4 µM]
Cc1cc(C(=O)CSCCCn2c(=O)[nH]c3ccccc32)c(C)n1C	2%	>57	-30%	4%	-30%	32µM*
CCN(CC)C(=O)Cn1cnc2ccccc2c1=O	0%	>57	4%	-4%	-17%	9%
CC(=O)OC[C@@H]1O[C@@H](O/N=C2/C[C@@H](O)[C@@H](O)[C@@H]3[C@@H]4C(=O)N(C5CCCCC5)C(=O)[C@H]4CC[C@@H]23)[C@H](OC(C)=O)[C@H](OC(C)=O)[C@@H]1OC(C)=O	0%[11.4 µM]	/	1%[11.4 µM]	0%[11.4 µM]	14%[11.5 µM]	3%[11.4 µM]
Cc1nn(CCc2nn[nH]n2)c2nc(C(F)(F)F)cc(C(F)(F)F)c12	-10%	>57	32µM*	?	5%	14%
CCOC(=O)C1CCCN(CC(=O)Nc2c(C(=O)OC)[nH]c3ccc(Br)cc23)C1 (configuration not stated)	3%	>57	-25%	-4%	1%	-6%
CCN(CC)c1ccc(NC(=O)c2ccccc2F)cc1	16µM*	i	1%	-15%	-25%	-17%
CCOC(=O)CS(=O)(=O)c1nc(-c2ccc(F)cc2)cc(C(F)(F)F)n1	-5%	5.5*	25µM*	20µM*	?	?
CC(C)=CCC/C(C)=C/COc1c2ccoc2cc2oc(=O)ccc12	0%[11.4 µM]	/	/	-18%	/	/
SMILES	Luciferase inh	Bst PK mod	HSD17B inh	HADH2 inh	ERK AVP inh	ALOX15 inhib
Oc1oc(-c2ccco2)nc1C=Nc1ccccc1	16µM*	i	-7%	-18%	-7%	?
COc1ccc2cc3cc(C(=O)NCCN4CCN(c5ccccc5F)CC4)oc3nc2c1	1%	?	13µM*	16µM*	-4%	-7%
CCNc1cc2oc(=O)c(CN3CCOCC3)c(C)c2cc1C	-1%	/	25µM*	0.79µM*	-16%	-9%[11.4 µM]
CCOC(=O)N1CCN(C(=O)CSc2nnc(-c3ccc(C(C)(C)C)cc3)o2)CC1	1.3µM*	/	1%	-3%	?	-4%
c1ccc(-n2ncc3c2ncn2cnnc32)cc1	-2%	>57	32µM*	8%	-9%	-8%
O=c1c(-c2cccs2)nc2cncnc2n1Cc1ccc(F)cc1	-2%[11.4 µM]	/	2%	7%	10%	6%
Cc1ccc(-n2ncc3c(N4CCN(c5ccccc5)CC4)ncnc32)c(C)c1	-1%[25.5 µM]	>26	/	/	/	/
NCCc1ccc(O)c(O)c1	-4%	/	32µM*!	0.5µM*	?	7%
COCCn1cc(C(=O)N2CCC(C)CC2)c2c3ccccc3n(C)c2c1=O	0%	>57	32µM*	25µM*	-11%	1%
OCCN(CO)CO	-1%[11.4 µM]	/	5%[11.4 µM]	-5%[11.4 µM]	2%[11.5 µM]	2%[11.4 µM]
COc1ccc(C#CC2C=CC(OC(C)=O)C(COC(C)=O)O2)cc1 (configuration not stated)	/	/	4%[11.4 µM]	2%[11.4 µM]	26%[11.5 µM]	3%[11.4 µM]
O=C(Nc1ccc2c(c1)OCO2)c1cc(C2CC2)on1	7.9µM*	/	-10%	-19%	1%	-15%
OCCN1CCN(C(=S)c2ccc(Cl)c(Cl)c2)CC1	-26%	/	25µM*	?	48%	-4%
N#Cc1ccccc1-c1ccc2ncnc(NCc3cccs3)c2c1	0%[2.29 µM]	/	25µM*	?	-26%	?
O=c1oc2cc(N=Cc3ccc4c(c3)OCO4)ccc2c2ccccc12	2%[11.4 µM]	/	5%[11.4 µM]	3%[11.4 µM]	-7%[11.5 µM]	15%[11.4 µM]
COc1cccc(/C=N/NC(=O)c2cc(-c3ccc(C)cc3)n[nH]2)c1O	/	/	-24%	-11%	/	0%
CC(C)[C@@H](OCc1ccccc1)[C@H](C)CO/N=C1/[C@H]2OC2[C@@H](O)[C@H]2[C@H]1CCn1c(=O)n(-c3ccccc3)c(=O)n12 (some centres not stated)	0%[11.4 µM]	/	1%[11.4 µM]	4%[11.4 µM]	19%[11.5 µM]	-3%[11.4 µM]
Nc1c2ccccc2nc2ccccc12 (tested in a mixture with another compound)	/	/	25µM*	/	17%	-9%
CN(c1ccccc1C(=O)O)S(C)(=O)=O	0%	>57	4%	2%	6%	2%
